Calls of active or inactive are those of the source. Rule for the calls: active = hit-call score of the fitted dose curve at least 0.9, where 1 is the maximum; inactive = score below 0.9.
Assays:
[1] = ATG_E_Box_CIS: Attagene CIS-FACTORIAL HepG2 Assay for human Enhancer Box (E-box) (AID 2282936); conditions: HepG2 E-box cis-reporter transcription, actives raise or lower the signal
In short: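 Endogenous transcription factor activity was sensed in human HepG2 liver cells through transfected cis-promoter reporter units. After 24 h of dosing, total RNA was reverse-transcribed and reporter cDNA resolved by capillary electrophoresis.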

[2] = ATG_M_61_CIS: Attagene CIS-FACTORIAL HepG2 Assay for M61 Transcription Factor (Internal Marker) (AID 2282937); conditions: HepG2 Attagene CIS-FACTORIAL M61 internal marker reporter; actives raise or lower the signal
In short: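 Human liver HepG2, transient MRTU transfection (cis promoter elements), 24 h compound. Total RNA → oligo(dT) RT → PCR → FAM label → HpaI → CE. Internal background marker; bidirectional fitting, DMSO = baseline.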

[3] = ATG_EGR_CIS: Attagene CIS-FACTORIAL HepG2 Assay for human Early Growth Response 1 (EGR1) (AID 2282938); conditions: HepG2 Attagene CIS-FACTORIAL EGR reporter mRNA; actives raise or lower the signal
In short: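 Transient transfection of human HepG2 with multiple cis-regulated reporter units, chemical exposure 24 h, total RNA isolated. Reverse transcription, PCR, fluorescent labelling and capillary electrophoresis quantify reporter transcripts; activity fitted bidirectionally against DMSO.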

[4] = ATG_M_19_CIS: Attagene CIS-FACTORIAL HepG2 Assay for M19 Transcription Factor (Internal Marker) (AID 2282939); conditions: HepG2 Attagene CIS-FACTORIAL M19 internal marker reporter; actives raise or lower the signal
In short: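 Readout: fluorescent reporter-transcript fragments by capillary electrophoresis after RT-PCR. Human HepG2 liver cells carried transfected MRTU constructs reporting endogenous transcription-factor activity; exposure 24 h. Gain or loss of signal fitted relative to DMSO.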

[5] = ATG_Ets_CIS: Attagene CIS-FACTORIAL HepG2 Assay for human Erythroblast Transformation Specific (ETS) (AID 2282941); conditions: HepG2 ETS cis-reporter transcription, actives raise or lower the signal
In short: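 Multiplexed reporter transcript profiling: HepG2, 24 h treatment, total RNA to cDNA, PCR, 6-FAM labelling, HpaI cut, capillary electrophoresis. Gain- or loss-of-signal fitted against DMSO.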

[6] = ATG_FoxO_CIS: Attagene CIS-FACTORIAL HepG2 Assay for human Forkhead box O (FoxO) (AID 2282943); conditions: HepG2 Attagene cis-reporter, FoxO element, mRNA; actives raise or lower the signal
In short: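 24 h chemical exposure, HepG2 with transient cis-MRTU transfection. RNA extraction, oligo(dT) RT, reporter-specific PCR, primer-extension labelling, HpaI digestion, CE fragment analysis; bidirectional fit, DMSO baseline.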

[7] = ATG_GATA_CIS: Attagene CIS-FACTORIAL HepG2 Assay for human GATA Binding Protein (AID 2282944); conditions: HepG2 GATA cis-element reporter, Attagene multiplex mRNA; actives raise or lower the signal
In short: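 Read-out: fluorescent reporter mRNA fragments resolved by capillary electrophoresis after RT-PCR. Human liver HepG2 cells carried transiently transfected cis-regulated reporter constructs; chemicals incubated 24 h; gain or loss of signal fitted relative to DMSO.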

[8] = ATG_GLI_CIS: Attagene CIS-FACTORIAL HepG2 Assay for human Zinc Finger Protein GLI1 (AID 2282945); conditions: HepG2, Attagene cis-factorial reporter mRNA, GLI element; actives raise or lower the signal
In short: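 HepG2 cells transiently transfected with cis-promoter multiplexed reporter units report endogenous transcription factor activity. After 24 h chemical exposure, reporter mRNA was quantified by RT-PCR, 6-FAM labelling, HpaI digestion and capillary electrophoresis, with bidirectional fitting against DMSO.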

[9] = molecular target: Bile acid receptor (Homo sapiens) (UniProt Q96RI1); test: ATG_IR1_CIS: Attagene CIS-FACTORIAL HepG2 Assay for human Nuclear Receptor Subfamily 1 Group H Member 4 (NR1H4), IR1 submotif (AID 2282946); conditions: IR1 reporter transcription, actives raise or lower the signal
In short: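 Readout: reporter transcript levels by RT-PCR with fluorescent capillary electrophoresis, from HepG2 cells transiently transfected with multiplexed cis-regulated reporters and dosed 24 h. Gain- or loss-of-signal fitted versus DMSO negative control.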

[10] = ATG_ISRE_CIS: Attagene CIS-FACTORIAL HepG2 Assay for human Interferon Regulatory Factor 1 (IRF1) binding to an Interferon-Stimulated Response Element (ISRE) (AID 2282948); conditions: HepG2 ISRE cis-reporter (Attagene), mRNA transcription readout; actives raise or lower the signal
In short: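 Signal reflects induction or loss of ISRE-linked reporter mRNA in transiently transfected HepG2 cells after a 24 h treatment, detected by fluorescent RT-PCR fragments on capillary electrophoresis and normalised to DMSO.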

[11] = ATG_M_32_CIS: Attagene CIS-FACTORIAL HepG2 Assay for M32 Transcription Factor (Internal Marker) (AID 2282949); conditions: HepG2 Attagene cis-factorial M32 reporter, mRNA; actives raise or lower the signal;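 note: background control marker of the multiplexed CIS panel rather than a real target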
In short: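 HepG2 human liver cells transiently transfected with cis-promoter-driven multiple reporter transcription units, dosed 24 h. Reporter mRNA quantified by RT-PCR, FAM-labelled primer extension, HpaI digest and capillary electrophoresis; bidirectional fit versus DMSO baseline.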

[12] = molecular target: Hypoxia-inducible factor 1-alpha (Homo sapiens) (UniProt Q16665); test: ATG_HIF1a_CIS: Attagene CIS-FACTORIAL HepG2 Assay for human Hypoxia Inducible Factor 1 (HIF1A) (AID 2282951); conditions: HepG2 Attagene cis-factorial HIF1a reporter transcription; actives raise or lower the signal
In short: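 Transient MRTU transfection of human HepG2 liver cells, 24 h compound treatment, then total RNA isolation, oligo(dT) reverse transcription, PCR amplification, fluorescent labelling and capillary electrophoresis of reporter fragments. Gain or loss relative to DMSO.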

[13] = molecular target: Hepatocyte nuclear factor 6 (Homo sapiens) (UniProt Q9UBC0); test: ATG_HNF6_CIS: Attagene CIS-FACTORIAL HepG2 Assay for human Hepatocyte Nuclear Factor 6 (HNF6) (AID 2282952); conditions: HepG2 Attagene cis-factorial HNF6 reporter transcription; actives raise or lower the signal
In short: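 First, HepG2 cells were transfected with the multiplexed cis reporter library and dosed with chemical for 24 h. Next, RNA was reverse-transcribed, PCR-amplified and fluorescently labelled. Finally, HpaI-digested fragments were read by capillary electrophoresis.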

[14] = molecular target: Heat shock factor protein 1 (Homo sapiens) (UniProt Q00613); test: ATG_HSE_CIS: Attagene CIS-FACTORIAL HepG2 Assay for human Heat Shock Transcription Factor 1 (HSE) (AID 2282953); conditions: HepG2 HSE cis-reporter, Attagene RNA transcription; actives raise or lower the signal
In short: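 Read-out: fluorescence of reporter-specific RT-PCR fragments separated by capillary electrophoresis. HepG2 carrying transfected cis-element reporter units; 24 h dosing; activity fitted in both directions relative to DMSO baseline.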

[15] = ATG_MRE_CIS: Attagene CIS-FACTORIAL HepG2 Assay for human Metal Responsive Element (MRE) (AID 2282954); conditions: HepG2 MRE cis-reporter transcription, Attagene multiplex; actives raise or lower the signal
In short: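 Cells were transfected with cis-promoter reporter transcription units, then dosed for 24 h. RNA was reverse-transcribed, amplified, fluorescently labelled and resolved by capillary electrophoresis, and activity was fitted in both directions relative to DMSO.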

[16] = ATG_GRE_CIS: Attagene CIS-FACTORIAL HepG2 Assay for human Glucocorticoid Response Elements (GRE) (AID 2282947); conditions: HepG2 GRE cis-reporter, Attagene multiplex mRNA; actives raise or lower the signal
In short: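 Cells (HepG2) bearing transfected cis-promoter reporter transcription units were treated with chemical for 24 hours. Reporter mRNA was measured via RT-PCR with capillary electrophoresis, and activity was fitted in both directions relative to DMSO.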

[17] = ATG_M_06_CIS: Attagene CIS-FACTORIAL HepG2 Assay for M06 Transcription Factor (Internal Marker) (AID 2282950); conditions: HepG2 Attagene CIS-FACTORIAL M06 internal marker reporter; actives raise or lower the signal
In short: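 Terse: HepG2, transient MRTU transfection (FuGene 6), 24 h dosing; total RNA, oligo(dT) RT, PCR, FAM label, HpaI cut, capillary electrophoresis; bidirectional fit vs DMSO baseline; background-control endpoint.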

[18] = molecular target: Hepatocyte nuclear factor 3-beta (Homo sapiens) (UniProt Q9Y261); test: ATG_FoxA2_CIS: Attagene CIS-FACTORIAL HepG2 Assay for human Forkhead box A2 (FOXA2) (AID 2282942); conditions: HepG2 cis-reporter transcription factor activity, 24 h; actives raise or lower the signal
In short: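 Transient MRTU transfection of HepG2 liver cells; 24 h treatment; total RNA → oligo(dT) RT → PCR → FAM primer extension → HpaI cut → CE. Bidirectional fit vs DMSO.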

[19] = ATG_PBREM_CIS: Attagene CIS-FACTORIAL HepG2 Assay for human Phenobarbital-responsive Enhancer Module (PBREM) (AID 2282955); conditions: HepG2 PBREM cis-reporter, Attagene multiplexed transcription; actives raise or lower the signal
In short: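 Endogenous transcription factors in human liver HepG2 cells drive a PBREM cis-element reporter, whose transcript level after 24 h treatment is quantified by RT-PCR with capillary electrophoresis; activity fitted in both directions against DMSO.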

Measured: AC50

Sequence of Hypoxia-inducible factor 1-alpha (Homo sapiens) (Q16665 whole entry, looked up, the tested form may be a part): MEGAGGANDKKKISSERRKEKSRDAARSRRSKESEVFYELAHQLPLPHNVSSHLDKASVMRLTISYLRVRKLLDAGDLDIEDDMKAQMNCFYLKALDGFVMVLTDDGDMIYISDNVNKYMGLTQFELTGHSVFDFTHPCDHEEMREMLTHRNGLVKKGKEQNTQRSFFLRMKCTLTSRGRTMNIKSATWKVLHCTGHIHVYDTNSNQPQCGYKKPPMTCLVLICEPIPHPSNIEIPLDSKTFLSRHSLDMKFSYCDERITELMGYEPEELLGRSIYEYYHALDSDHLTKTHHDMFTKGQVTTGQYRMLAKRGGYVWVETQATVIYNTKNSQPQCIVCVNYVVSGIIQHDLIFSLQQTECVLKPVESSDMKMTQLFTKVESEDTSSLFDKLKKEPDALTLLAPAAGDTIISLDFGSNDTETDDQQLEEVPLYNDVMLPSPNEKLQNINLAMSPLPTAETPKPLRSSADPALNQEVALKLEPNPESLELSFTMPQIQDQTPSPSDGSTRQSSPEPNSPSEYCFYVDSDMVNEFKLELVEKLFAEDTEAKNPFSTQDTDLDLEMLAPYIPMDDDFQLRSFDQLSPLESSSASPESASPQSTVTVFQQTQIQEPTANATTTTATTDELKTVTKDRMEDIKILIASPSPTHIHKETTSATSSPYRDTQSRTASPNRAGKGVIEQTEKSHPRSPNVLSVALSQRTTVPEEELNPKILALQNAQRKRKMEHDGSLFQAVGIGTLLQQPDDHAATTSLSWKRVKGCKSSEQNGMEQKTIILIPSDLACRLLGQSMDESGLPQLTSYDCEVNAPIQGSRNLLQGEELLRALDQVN
Sequence of Bile acid receptor (Homo sapiens) (Q96RI1 whole entry, looked up): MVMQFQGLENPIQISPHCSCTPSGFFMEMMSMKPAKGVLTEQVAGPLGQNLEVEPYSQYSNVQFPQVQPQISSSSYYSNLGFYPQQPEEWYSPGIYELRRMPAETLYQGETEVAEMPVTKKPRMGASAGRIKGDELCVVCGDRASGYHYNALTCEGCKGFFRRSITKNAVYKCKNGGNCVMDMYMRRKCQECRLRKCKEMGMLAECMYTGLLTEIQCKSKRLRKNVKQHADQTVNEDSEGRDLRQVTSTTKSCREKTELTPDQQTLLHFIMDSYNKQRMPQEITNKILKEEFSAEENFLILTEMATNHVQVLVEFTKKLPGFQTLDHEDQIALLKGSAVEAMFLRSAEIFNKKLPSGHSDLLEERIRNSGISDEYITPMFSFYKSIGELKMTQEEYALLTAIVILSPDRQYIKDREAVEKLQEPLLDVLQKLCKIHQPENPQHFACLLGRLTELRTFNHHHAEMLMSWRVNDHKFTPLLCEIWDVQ
Sequence of Hepatocyte nuclear factor 3-beta (Homo sapiens) (Q9Y261 whole entry, looked up): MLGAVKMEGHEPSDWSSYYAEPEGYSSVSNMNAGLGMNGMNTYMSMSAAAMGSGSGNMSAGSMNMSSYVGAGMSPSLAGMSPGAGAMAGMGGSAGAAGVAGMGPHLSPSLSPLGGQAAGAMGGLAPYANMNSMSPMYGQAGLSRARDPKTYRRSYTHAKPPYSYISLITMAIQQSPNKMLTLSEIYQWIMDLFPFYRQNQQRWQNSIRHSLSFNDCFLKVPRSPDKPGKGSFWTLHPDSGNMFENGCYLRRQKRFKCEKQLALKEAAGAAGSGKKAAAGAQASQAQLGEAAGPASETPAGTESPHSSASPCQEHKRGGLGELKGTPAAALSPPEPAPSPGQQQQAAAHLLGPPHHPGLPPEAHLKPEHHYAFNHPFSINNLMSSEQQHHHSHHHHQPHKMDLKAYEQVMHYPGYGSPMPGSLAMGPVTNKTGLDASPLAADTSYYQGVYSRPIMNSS
Sequence of Hepatocyte nuclear factor 6 (Homo sapiens) (Q9UBC0 whole entry, looked up, the tested form may be a part): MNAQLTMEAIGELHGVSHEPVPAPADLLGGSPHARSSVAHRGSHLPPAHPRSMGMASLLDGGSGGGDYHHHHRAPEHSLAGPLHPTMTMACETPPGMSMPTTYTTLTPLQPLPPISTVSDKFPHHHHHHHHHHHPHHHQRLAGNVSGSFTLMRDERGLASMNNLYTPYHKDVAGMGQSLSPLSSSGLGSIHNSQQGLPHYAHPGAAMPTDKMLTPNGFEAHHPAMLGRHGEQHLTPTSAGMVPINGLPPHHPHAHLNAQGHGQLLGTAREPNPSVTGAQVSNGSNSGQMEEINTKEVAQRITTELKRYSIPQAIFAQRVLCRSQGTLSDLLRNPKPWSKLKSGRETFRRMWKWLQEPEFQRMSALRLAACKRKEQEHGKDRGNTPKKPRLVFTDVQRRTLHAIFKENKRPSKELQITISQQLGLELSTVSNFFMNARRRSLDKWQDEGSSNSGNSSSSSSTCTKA
Sequence of Heat shock factor protein 1 (Homo sapiens) (Q00613 whole entry, looked up, the tested form may be a part): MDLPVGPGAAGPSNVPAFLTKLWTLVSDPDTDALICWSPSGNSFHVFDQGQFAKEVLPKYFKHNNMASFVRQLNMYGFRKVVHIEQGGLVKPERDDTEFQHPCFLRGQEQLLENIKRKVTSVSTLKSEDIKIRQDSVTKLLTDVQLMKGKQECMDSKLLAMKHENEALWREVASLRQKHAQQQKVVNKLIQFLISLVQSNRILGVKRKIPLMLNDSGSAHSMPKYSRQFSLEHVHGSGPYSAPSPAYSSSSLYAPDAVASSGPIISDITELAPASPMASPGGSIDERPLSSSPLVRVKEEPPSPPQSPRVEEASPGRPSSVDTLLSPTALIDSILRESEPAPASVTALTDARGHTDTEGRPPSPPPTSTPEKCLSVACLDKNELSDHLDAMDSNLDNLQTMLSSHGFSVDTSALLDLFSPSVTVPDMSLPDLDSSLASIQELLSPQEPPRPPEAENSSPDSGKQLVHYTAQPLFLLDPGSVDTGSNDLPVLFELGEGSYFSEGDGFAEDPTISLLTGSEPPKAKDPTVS

Cc1cc(S(=O)(=O)O)ccc1N=Nc1c(O)ccc2ccccc12
not listed: [16] | [17] | [18] | [19]
inactive: all other assays above

CC(C)(C)c1ccc(C(=O)O)cc1
not listed: [6] | [13] | [18] | [19]
inactive: all other assays above

CC(=O)c1ccccn1
not listed: [6] | [10] | [16]
inactive: all other assays above

C=CC(=O)OCCC#N
inactive: [1] | [2] | [4] | [7] | [11] | [17] | [13] | [19]
active: [3] 82.6 µM | [5] 35.9 µM | [8] 145 µM | [9] 58.1 µM | [16] 64.2 µM | [10] 70 µM | [12] 56.6 µM | [14] 170 µM | [15] 86.2 µM

CCO/C=C1\N=C(c2ccccc2)OC1=O
not listed: [7] | [9] | [18]
inactive: all other assays above

C[C@H]1O[C@@H](O[C@H]2[C@@H](O)C[C@H](O[C@H]3[C@@H](O)C[C@H](O[C@H]4CC[C@@]5(C)[C@H](CC[C@@H]6[C@@H]5C[C@@H](O)[C@]5(C)[C@@H](C7=CC(=O)OC7)CC[C@]65O)C4)O[C@@H]3C)O[C@@H]2C)C[C@H](O)[C@@H]1O
active: [3] 0.163 µM | [5] 0.145 µM | [6] 0.202 µM | [7] 0.335 µM | [9] 0.253 µM | [16] 3.3 µM | [14] 0.194 µM | [15] 0.182 µM
inactive: [1] | [2] | [4] | [8] | [11] | [17] | [13]

Cc1c(C2(c3cc(Br)c(O)c(Br)c3C)OS(=O)(=O)c3ccccc32)cc(Br)c(O)c1Br
not listed: [5]
inactive: all other assays above

CC(C)(N=C=O)c1cccc(C(C)(C)N=C=O)c1
not listed: [9] | [12] | [18]
inactive: all other assays above

CCOC(=O)C1OC1c1ccccc1 (configuration not stated)
active: [1] 57 µM | [10] 33.5 µM
not listed: [9] | [18]
inactive: all other assays above

C=C(C)C(=O)OCCOCCOCCOC(=O)C(=C)C
not listed: [9] | [18]
inactive: all other assays above

C=C(C)CNCC
not listed: [7] | [9] | [18]
inactive: all other assays above

COCCOC(=O)c1ccccc1C(=O)OCCOC
not listed: [9] | [18]
inactive: all other assays above

O=c1c(O)c(-c2ccc(O)cc2)oc2cc(O)cc(O)c12
not listed: [6] | [12] | [17]
inactive: all other assays above

CC(Oc1cc(Cl)ccc1Cl)C(=O)O (configuration not stated)
not listed: [6] | [9] | [14]
inactive: all other assays above

CCCCCC(C)=O
not listed: [9] | [18]
inactive: all other assays above

c1ccc(Oc2ccccc2)cc1
not listed: [18]
inactive: all other assays above

Source: PubChem BioAssay (EPA / NIEHS)
